This is a sample that favours compounds with a hit; in the whole collection about 0.46% have one here.
CaV13 ICDI inh: Primary screen for inhibitors of IQ motif and Ca2+-dependent inactivation inhibitor domain binding in CACNA1D, Förster resonance energy transfer in living cells, …; HEK cells, CFP/YFP FRET ICDI-IQ, plate reader, 10 min; percent FRET-ratio fall versus neutral wells; inhibition, % at 12.3 µM; hit rate 0.098% among 340,000; AID 743397;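 active = mean replicate inhibition of at least 30% and at least 1% of replicates passing that level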;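 also: 0% = median of the neutral control wells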
PGC1a acetyl inh: inhibitors of PGC1a acetylation signal, primary screen, cell-based, U2OS, AlphaScreen, inhibitor mode; AlphaScreen anti-acetyl-lysine; with virally co-expressed GCN5 acetyltransferase; hit rate 0.17% among 350,000; inhibition, % at 15.6 µM; AID 651687, 2012;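 active = every replicate shows inhibition of at least 40%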;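 also: 0% = neutral control wells and 100% = positive control wells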
PDI turbidity: inhibitors of human PDI, primary screen, biochemical, turbidity, single point, plate reader; Protein disulfide-isomerase (Homo sapiens), P07237; hit rate 0.052% among 350,000; PDI insulin aggregation turbidity, A650, 90 min; AID 588391, 2011; inhibition, % at 10 µM;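 active = mean inhibition across replicates of 30% or more, whatever share of single replicates reach that level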
ERAP1 inh: human ERAP1 aminopeptidase inhibitors, primary screen, biochemical, single point, plate reader; Endoplasmic reticulum aminopeptidase 1 (Homo sapiens), Q9NZ08; recombinant ERAP1, Leu-AMC fluorescence, 60 min; inhibition, % at 10.7 µM; hit rate 0.15% among 340,000; AID 652197, 2013;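 active = mean replicate inhibition of at least 30%, or all replicates individually reaching that 30% level; inactive = mean below 30% and not every replicate reaching it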;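 also: 0% = neutral control wells and 100% = L-leucinethiol positive control wells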
ERp5 inh: inhibitors of ERp5-driven insulin aggregation, primary screen, biochemical, turbidity, absorbance 650 nm, single point; inhibition, % at 9.99 µM; 90 min; hit rate 0.05% among 350,000; Protein disulfide-isomerase A6 (Homo sapiens), Q15084;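 active = mean replicate inhibition above about 25%, with every replicate also reaching it, limit read from the data, passing the limit was not always enough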
Target sequence (Q15084 whole entry, looked up): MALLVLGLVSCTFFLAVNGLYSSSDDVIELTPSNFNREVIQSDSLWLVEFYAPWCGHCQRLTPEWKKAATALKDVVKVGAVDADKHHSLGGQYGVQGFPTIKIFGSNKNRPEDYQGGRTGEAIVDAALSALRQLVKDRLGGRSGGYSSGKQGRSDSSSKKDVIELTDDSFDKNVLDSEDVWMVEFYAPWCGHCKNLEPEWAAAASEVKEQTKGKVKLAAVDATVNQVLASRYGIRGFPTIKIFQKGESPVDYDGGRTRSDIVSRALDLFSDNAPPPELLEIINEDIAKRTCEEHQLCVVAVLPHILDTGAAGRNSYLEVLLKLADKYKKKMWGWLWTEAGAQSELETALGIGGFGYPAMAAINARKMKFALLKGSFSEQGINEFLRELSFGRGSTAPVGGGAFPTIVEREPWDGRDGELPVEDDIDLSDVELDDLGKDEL
PglD DTNB: C. jejuni PglD acetyltransferase inhibitors, primary screen, biochemical, DTNB colorimetric, single point. UDP-N-acetylbacillosamine N-acetyltransferase PglD (Campylobacter jejuni). purified PglD enzyme, DTNB colorimetric CoA detection. inhibition, % at 12.5 µM. hit rate 0.098% among 360,000. AID 602405, 2012; in the data active = inhibition above about 16%, passing the limit was not always enough
PglD inh SP: PglD acetyltransferase inhibitors, confirmation, biochemical, DTNB absorbance, single point, cherry-picked samples | inhibition, % at 20 µM | Purified C. jejuni PglD, DTNB absorbance 412 nm | 320 tested, under 10 active | AID 743156, 2013 | shares compounds with PglD DTNB;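 active = mean inhibition across replicates of at least 20% with every single replicate also at 20% or more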;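 also: initial rate of CoA release by acetyl transfer from AcCoA to the UDP-4-amino sugar; 0% = median of neutral control wells and 100% = median of positive control wells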
* hit, by the source's call; i = inactive; · = no result shown; ! = a repeat was not active.

SMILES	CaV13 ICDI inh	PGC1a acetyl inh	PDI turbidity	ERAP1 inh	ERp5 inh	PglD DTNB	others
COC(=O)[C@H]1[C@H](CO)[C@H]2Cn3c(ccc(/C=C/c4ccccc4)c3=O)[C@H]2N1CCC(F)(F)F	·	·	·	0.6	0.6	0.1
Cc1cc(N2CCOCC2)nc2ccc(NC(=O)CCC(=O)N3CCCCC3)cc12	-5.7	-7.3	3.8	·	·	23.5*	PglD inh SP=-1.4
COc1ccc(-c2cc(-c3ccc(OC)cc3)[nH]n2)cc1	·	-44.7	-1.9	·	·	31.8*	PglD inh SP=-3.5
Nc1cc(=O)[nH]c(=S)n1-c1cccc(C(F)(F)F)c1	-9.1	-8.7	-3.4	·	·	44.2*	PglD inh SP=0.3
COc1cccc(C(=O)NNC(=O)C(=O)Nc2cccc(Cl)c2C)c1	-5.0	1.6	-2.3	0.7	1.0	21.7*	PglD inh SP=9.8
CCCCn1c(N)c(N(CC(C)C)C(=O)c2cc(-c3ccc(OC)c(OC)c3)nc3ccccc23)c(=O)[nH]c1=O	-1.7	·	-5.5	1.0	-2.2	·
Cc1ccc([N+](=O)[O-])c(C(=O)Nc2cccnc2Cl)c1	-3.1	-0.4	13.4	-1.3	-2.5	20.8*	PglD inh SP=-3.8
CO[C@H]1CN(C)C(=O)c2cc(NS(=O)(=O)c3cn(C)cn3)ccc2OC[C@H](C)N(CC2CC2)C[C@H]1C	·	6.1	·	-0.1	0.5	-2.6
O=C(Nc1ccccc1C(=O)N1CCOCC1)C1CC(=O)N(C2CCCC2)C1 (stereo not given)	-9.0	3.2	10.9	·	·	33.1*	PglD inh SP=-4.9
CC(C)Oc1cc(F)ccc1-c1cc(C(=O)NCC2CCCCC2)[nH]n1	-12.9	1.3	20.0	-1.9	5.8	22.5*	PglD inh SP=11.6
CCCCNC(=O)Nc1nnc(-c2ccccc2)o1	-4.7	12.0	1.1	·	·	39.4*	PglD inh SP=2.0
O=[N+]([O-])c1ccc(O)c(-c2cc(C(F)(F)F)nc(-c3ccccc3)n2)c1	-3.0	·	-1.8	-1.7	5.0	24.6*	PglD inh SP=1.5
CSc1ccc(Cl)c(C(=O)N2CCOc3ccccc32)c1	51.6*	21.3	-1.7	1.0	3.3	-1.8
O=C(CN1C(=O)c2ccccc2S1(=O)=O)Nc1ccon1	-2.3	-3.1	15.0	-5.4	2.5	-3.1
O=C(CSc1n[nH]c(-c2ccncc2)n1)NC1CCS(=O)(=O)C1 (stereo not given)	-4.7	7.6	-3.3	·	·	-0.5
CC(C)C#Cc1ccc([C@H]2[C@@H](C#N)N(C(=O)c3ccccn3)[C@@H]2CO)cc1	·	17.0	·	-0.7	4.9	3.0
COC(=O)c1cc(C)ccc1OCc1ccc([N+](=O)[O-])cc1	-5.7	·	-2.3	-3.4	2.6	22.8*	PglD inh SP=-2.9
O=C(CN1CCN(c2nc(-c3ccccc3)cs2)CC1)NNC(=O)c1ccc(Br)cc1	-10.3	-11.8	-5.7	·	·	-0.7
CCOC(=O)c1ccc(N2C(=O)CC(N3CCC(O)(c4ccc(Br)cc4)CC3)C2=O)cc1 (stereo not given)	-0.5	47.2*	2.2	·	·	·
Cc1cccc(-n2c(N)cc(=O)[nH]c2=S)c1C	-1.0	-11.9	13.7	·	·	3.3
COc1ccc(NC(=O)N(C)C[C@@H]2Oc3ccc(NC(=O)Nc4ccccc4)cc3C(=O)N([C@@H](C)CO)C[C@@H]2C)cc1	·	-1.7	·	-1.3	-6.3	-8.9
Oc1ccccc1-c1cc(C(F)(F)C(F)F)nc(-c2ccccc2)n1	-8.5	4.9	2.7	·	·	-2.6
CC(C)NC(=O)N(C)C[C@@H]1Oc2cc(C#CC3CC3)ccc2S(=O)(=O)N([C@H](C)CO)C[C@@H]1C	·	-0.2	·	-0.2	4.1	3.2
CN1CCN(Cc2nc3ccccc3c(=O)n2Cc2nc(-c3ccc4ccccc4c3)cs2)CC1	-6.5	·	43.8*!	3.5	12.9	·
NNC(=O)c1cc(C2CC2)nc2ccc(Br)cc12	-4.9	2.1	-2.7	5.2	1.3	-1.9
SMILES	CaV13 ICDI inh	PGC1a acetyl inh	PDI turbidity	ERAP1 inh	ERp5 inh	PglD DTNB	others
CCN(CC)C1CCN(C(=O)c2ccc(OC3CCN(C(=O)CCOC)CC3)cc2)C1 (stereo not given)	-11.3	9.1	2.3	0.9	0.1	26.0*	PglD inh SP=5.3
Cc1cccn2c(=O)c(/C=C(\C#N)C(N)=O)c(N3CCN(c4ccccc4)CC3)nc12	-2.4	2.0	10.4	-8.1	-2.7	0.4
CNC[C@H]1Oc2ccc(NS(=O)(=O)c3cccs3)cc2C(=O)N([C@H](C)CO)C[C@H]1C	·	5.5	·	2.8	3.0	0.2
COCC#Cc1cnc2c(c1)C(=O)N([C@H](C)CO)C[C@H](C)[C@H](CN(C)C(=O)C1CCC1)O2	·	·	·	2.9	8.4	2.7
CCC(C)N(C(=O)COC(=O)c1nc2nc(C)cc(C)n2n1)C1CCS(=O)(=O)C1 (stereo not given)	-5.8	·	-3.8	87.9*	15.3	-0.8
Cc1ccc2nc(/C(C#N)=N/O)[nH]c2c1	·	6.5	-10.8	·	·	37.8*	PglD inh SP=-12.1
O=C(c1ccc(F)cc1)C1CCN(C(=O)Nc2ccccc2Cl)CC1	63.9*	·	1.5	-11.3	-2.3	·
CC(C)(C)c1cc[n+](-c2[nH]c(=O)sc2/C=N/NC([S-])=Nc2ccccc2)cc1	-117.1	17.6	0.0	0.6	0.4	21.1*	PglD inh SP=2.7
C[C@@H]1CN([C@H](C)CO)C(=O)c2cc(-c3cccc(C#N)c3)cnc2O[C@@H]1CN(C)Cc1cncnc1	·	8.9	·	0.0	3.3	1.3
CC(=O)NN=C1CCC(c2ccccc2)CC1 (stereo not given)	-4.0	55.9	-4.7	·	·	-4.9
CNS(=O)(=O)c1cc(S(=O)(=O)NC)c2cccc3c2c1NC3=O	9.9	0.0	0.6	-7.6	2.5	76.6*	PglD inh SP=1.3
C[C@H](CO)N1C[C@H](C)[C@H](CN(C)C(=O)Nc2cc(F)ccc2F)Oc2cc(C#CC3CC3)ccc2S1(=O)=O	·	-4.6	·	·	·	·
CC(C)NC(=O)Nc1ccc2c(c1)C(=O)N([C@@H](C)CO)C[C@@H](C)[C@H](CN(C)C(=O)CCCN(C)C)OCCCC[C@@H](C)O2	·	-2.6	·	·	·	·
O=C(NC1CC1)c1cccc(NC(=O)C2CCCCC2)c1	-3.2	1.9	-5.6	·	-1.7	-1.0
Cn1ncc(C(=O)Nc2ccc(OC(F)(F)F)cc2)c1-n1cccc1	-12.6	·	-15.4	-0.3	0.4	21.3*	PglD inh SP=-4.7
CN(C)C(=O)C[C@H]1C[C@@H]2c3cc(NS(C)(=O)=O)ccc3O[C@@H]2[C@H](CO)O1	·	3.4	·	-1.4	14.8	-1.1
N[C@H]1CC[C@H](CCn2cc(C3CC3)nn2)O[C@@H]1CO	·	·	·	3.0	5.8	·
Cc1ccc(C)c(NS(=O)(=O)c2c(C)nn(C)c2C)c1	-4.0	8.5	37.5*	·	·	3.2
